A short description of assay [1]: inhibitors of TNFa-induced NFkB p65 translocation, primary screen, imaging, HUVEC, MLSMR starter and 10KST1 sets (AID 438;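 active = inhibition above 20% together with a positive visual image hit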;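 also: compound added about 3h40 before a 20 min TNFalpha stimulation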;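 as to inhibition: signal is the nuclear over cytoplasmic p65 intensity ratio per well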). The note with it: HUVEC TNFa-induced p65 nuclear translocation; cell count: measured here: nuclei count (cytotoxicity indicator), at 2.08 µM; inhibition: at 2 µM, stronger effect = higher value, 0% TNFa-plus-vehicle, 100% no-TNFa wells.
Assay [2] can be described thus: reduction of polyQ htt aggregates in cells – imaging, exon1htt(103Q)mCFP cells, high-content imaging, primary screen (AID 483;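 active = visual image review flags a hit and inhibition of aggregation exceeds 20%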;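 also: compound exposure lasted 3 days before fixation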;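 as to nuclei count: percent of the per-plate median nuclei count of sample wells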). The settings on record: exon1htt(103Q)mCFP cell line, aggregate imaging, at 2 µM; inhibition of aggregation: stronger effect = higher value; nuclei count: measured here: cell count, toxicity.
Assay [3] is described as follows: endothelial E-selectin expression blockers – imaging, HUVEC, immunofluorescence, MLSMR starter and 10KST1 sets, primary screen (AID 487).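 As to inhibition: signal is fraction of cell area covered by stained E-selectin grains.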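 As to nuclei count: 100% = median nuclei count of all wells on the same plate.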 The note with it: HUVEC TNFalpha-induced E-selectin immunofluorescence imaging, at 2 µM; inhibition: stronger effect = higher value; nuclei count: measured here: cell number, toxicity.
The target in assay [4] is Voltage-gated potassium channel subunit beta-2 (Rattus norvegicus) (UniProt P62483). As to the kind of experiment: inhibitors of rat Kvbeta2 reductase activity – biochemical, NADPH fluorescence, primary screen (AID 622;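 active = fluorescence slope higher than the sample average by over 3 SD, cut at about -0.22 in these data, passing the limit was not always enough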;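 also: slope of raw intensity against log time taken from 70 to 1610 s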). The settings on record: recombinant KvBeta, 4-cyanobenzaldehyde reduction, at 10 µM, stronger effect = higher value.
The target is the same in assay [5]. Description: enhancers of rat Kvbeta2 NADPH turnover – biochemical, NADPH fluorescence, primary screen (AID 623;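 active = NADPH fluorescence slope more negative than the mean of all samples by about 3 SD, 99.7% confidence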;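 also: fluorescence intensity change per second fitted from 20 to 320 s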). The settings on record: Recombinant KvBeta, NADPH fluorescence decrease slope, 10 min; at 10 µM; stronger effect = lower value.
Assay [6] addresses Alpha-2C adrenergic receptor (Homo sapiens) (UniProt P18825). As to the kind of experiment: compounds altering alpha2C-coupled GIRK flux – cell-based, HEK293 alpha2C/GIRK1/2, thallium flux, primary screen (AID 624;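 active = fluorescence slope after compound addition differing from the mean of all screened samples at 99.7% confidence, in either direction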;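 also: slope of fluorescence ratio to pre-addition baseline per second over 15 to 24 s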). The note with it: thallium flux BTC fluorescence, at 10 µM, actives lie on both sides.
Assay [7] in a line: blockers of RIG-like receptor reporter activation – cell-based, Sendai virus stimulus, luciferase, 10K MLSCN set, TLR/RLR signaling modifier project, primary screen (AID 602276;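 active = inhibition at or above 50% at 10 µM; inactive = inhibition below 50%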;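 also: firefly luciferase from ISG56 promoter only with Renilla not read in this screen; 0% = Sendai virus plus DMSO and 100% = medium plus DMSO without virus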). The settings on record: HEK293 RL24 IRF3 luciferase reporter, at 10 µM, stronger effect = higher value. In general terms: A reporter such as luciferase makes a cellular process visible.
Assay [8] can be described thus: TLR3 IRF3 reporter activation blockers – cell-based, poly I:C stimulus, luciferase, 10K MLSCN set, primary screen (AID 602277;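 active = inhibition of the reporter signal at or above 50%; inactive = inhibition below 50%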). The note with it: HEK293-TLR3 RL24 IRF3 luciferase reporter, at 10 µM, stronger effect = higher value.

The values that follow come from PubChem BioAssay.

Each structure is given as a SMILES string. The source made the active and inactive calls.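 The calls were made as follows, unless noted: active = visually confirmed hit in the image check and inhibition above 20%; inconclusive = visually confirmed hit but inhibition not above 20%; inactive = no visual hit in the image check.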

Voltage-gated potassium channel subunit beta-2 (Rattus norvegicus), sequence (P62483 whole entry, looked up): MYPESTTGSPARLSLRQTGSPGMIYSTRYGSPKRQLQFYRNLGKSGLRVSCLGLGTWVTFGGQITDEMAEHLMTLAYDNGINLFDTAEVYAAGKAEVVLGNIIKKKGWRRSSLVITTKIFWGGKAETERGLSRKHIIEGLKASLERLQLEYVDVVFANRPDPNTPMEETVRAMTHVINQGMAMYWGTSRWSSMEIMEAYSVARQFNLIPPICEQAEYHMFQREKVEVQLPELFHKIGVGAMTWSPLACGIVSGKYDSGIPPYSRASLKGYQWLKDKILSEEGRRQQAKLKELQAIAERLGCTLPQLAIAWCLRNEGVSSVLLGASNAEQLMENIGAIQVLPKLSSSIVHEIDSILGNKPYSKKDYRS
Alpha-2C adrenergic receptor (Homo sapiens), sequence (P18825 whole entry, looked up): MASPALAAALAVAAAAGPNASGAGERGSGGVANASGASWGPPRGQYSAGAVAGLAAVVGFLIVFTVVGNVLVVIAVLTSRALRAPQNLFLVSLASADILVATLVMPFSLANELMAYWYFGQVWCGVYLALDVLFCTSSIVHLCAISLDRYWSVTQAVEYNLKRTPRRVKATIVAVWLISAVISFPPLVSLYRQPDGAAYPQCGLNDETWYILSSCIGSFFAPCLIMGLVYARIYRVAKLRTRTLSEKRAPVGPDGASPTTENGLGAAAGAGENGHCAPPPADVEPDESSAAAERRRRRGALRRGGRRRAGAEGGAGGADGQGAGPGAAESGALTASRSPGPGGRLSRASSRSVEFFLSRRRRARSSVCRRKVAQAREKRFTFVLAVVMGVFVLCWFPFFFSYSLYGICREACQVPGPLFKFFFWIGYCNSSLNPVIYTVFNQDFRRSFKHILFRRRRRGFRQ

Turning to `Cc1cccc(CN2CCC(CNC(=O)C3CCCN(S(=O)(=O)c4cnc[nH]4)C3)CC2)c1` (centres undefined), in assay [1], the cell count was found to be 706. The inhibition (usually the relative decrease from the control value, in per cent) was -12.2% (inactive) in assay [1], -61.1% (inactive) in assay [3], 18.8% (inactive) in assay [7] and 27.2% (inactive) in assay [8]. In assay [2], the inhibition of aggregation is 10.2% (inactive). The nuclei count in assay [2] amounted to 106%; in assay [3], 125%. In addition, the fluorescence slope in assay [4] is -0.518 (inactive). Besides, the NADPH fluorescence slope in assay [5] was -3.2e-05 (inactive). Also, the slope in assay [6] was 0.0058 (inactive).
As to `CCC1(NC(C)=O)CC2CC1CC2NC(C)=O` (centres undefined), the cell count in assay [1] is 340. Besides, the inhibition in assay [1] is -1.4% (inactive); in assay [3] it was -37.4% (inactive); in assay [7], 1.63% (inactive); in assay [8], 3.3% (inactive). In assay [2], the inhibition of aggregation is -4.3% (inactive). Besides, the results for the nuclei count in assay [2] and in assay [3] were 100% and 103%, respectively. For the same compound, the fluorescence slope in assay [4] is -0.614 (inactive). For the same compound, the NADPH fluorescence slope in assay [5] is -1.3e-05 (inactive). For the same compound, the slope in assay [6] was 0.00321 (inactive).
`CC(C)OC(=O)c1cc(=O)[nH]c2ccccc12`: in assay [1], the cell count came out at 267. For the same compound, the inhibition was 14% (inactive) in assay [1], -4.6% (inactive) in assay [3], 12.2% (inactive) in assay [7] and 9.33% (inactive) in assay [8]. The inhibition of aggregation in assay [2] was 5.3% (inactive). Besides, the nuclei count in assay [2] was 94%; in assay [3] it was 92.6%. Moreover, in assay [4], the fluorescence slope was -0.556 (inactive). Moreover, in assay [5], the NADPH fluorescence slope was 3e-05 (inactive). The slope in assay [6] was 0.00572 (inactive).
Turning to `c1ccc(-c2nnc(-c3ccco3)n2-c2ccccc2)cc1`, the cell count in assay [1] worked out at 383. For the same compound, the inhibition in assay [1] is 4.1% (inactive); in assay [3], -75.9% (inactive); in assay [7], 15.2% (inactive); in assay [8], 20.5% (inactive). For the same compound, the inhibition of aggregation in assay [2] is 8.4% (inactive). For the same compound, the nuclei count was 102% in assay [2] and 126% in assay [3]. For the same compound, the fluorescence slope in assay [4] was -0.47 (inactive). Further, the NADPH fluorescence slope in assay [5] was -2.4e-05 (inactive). Also, in assay [6], the slope is 0.00639 (inactive).
Consider `COc1ccccc1CNC(=O)Nc1cccs1`, for which, in assay [1], the cell count amounted to 546. In addition, the inhibition was -6.3% (inactive) in assay [1], -30.8% (inactive) in assay [3], -0.521% (inactive) in assay [7] and -0.402% (inactive) in assay [8]. The inhibition of aggregation in assay [2] is 9.4% (inactive). Besides, the nuclei count is 118% in assay [2] and 123% in assay [3]. In addition, the fluorescence slope in assay [4] was -0.45 (inactive). The NADPH fluorescence slope in assay [5] is 8.3e-06 (inactive). The slope in assay [6] was 0.0111 (inactive).
As to `Cc1ccc(-c2cc(C(=O)O)n[nH]2)o1`, the cell count in assay [1] is 358. For the same compound, the inhibition was 1% (inactive) in assay [1], -1.4% (inactive) in assay [3], 9.01% (inactive) in assay [7] and 14.9% (inactive) in assay [8]. Further, in assay [2], the inhibition of aggregation is 3.3% (inactive). Besides, the nuclei count came out at 101% in assay [2] and 97.7% in assay [3]. In addition, in assay [4], the fluorescence slope was -0.612 (inactive). In assay [5], the NADPH fluorescence slope is 4.6e-05 (inactive). For the same compound, the slope in assay [6] is 0.00603 (inactive).
For the compound `CCCC(=O)Nc1c2c(nn1-c1ccc(OC)cc1)CS(=O)C2` (centres undefined), the cell count in assay [1] was 472. Besides, the inhibition is 4.2% (inactive) in assay [1], -70.5% (inactive) in assay [3], 10.8% (inactive) in assay [7] and 22.2% (inactive) in assay [8]. Moreover, in assay [2], the inhibition of aggregation was -25.4% (inactive). Further, the nuclei count in assay [2] is 117%; in assay [3] it was 100%. Moreover, in assay [4], the fluorescence slope is -0.476 (inactive). In addition, the NADPH fluorescence slope in assay [5] was -3.3e-05 (inactive). The slope in assay [6] is 0.00523 (inactive).
With `Cc1cccc(-c2nc(CN3CCCC(C(=O)NC4CCCC4)C3)c(C)o2)c1` (centres undefined), the cell count in assay [1] is 333. For the same compound, the inhibition is -0.4% (inactive) in assay [1], -15.2% (inactive) in assay [3], 20.6% (inactive) in assay [7] and 16.3% (inactive) in assay [8]. The inhibition of aggregation in assay [2] was -3.8% (inactive). For the same compound, the nuclei count worked out at 111% in assay [2] and 103% in assay [3]. The fluorescence slope in assay [4] is -0.514 (inactive). Also, the NADPH fluorescence slope in assay [5] is -5.9e-06 (inactive). Moreover, in assay [6], the slope is 0.00415 (inactive).
With `CN(C)c1ccnc(NCc2ccccc2)c1C#N`, the cell count in assay [1] was found to be 286. In addition, the inhibition in assay [1] is 2.1% (inactive); in assay [3] it was -62% (inactive); in assay [7], -8.5% (inactive); in assay [8] it was -26.6% (inactive). Also, the inhibition of aggregation in assay [2] was 19% (inactive). For the same compound, the nuclei count in assay [2] is 72.9%; in assay [3], 112%. Also, in assay [4], the fluorescence slope was -0.411 (inactive). For the same compound, the NADPH fluorescence slope in assay [5] was -3.6e-05 (inactive). For the same compound, the slope in assay [6] is 0.00526 (inactive).
For the compound `Cc1csc2ncc(C(=O)N3CCc4ccccc43)c(=O)n12`, the cell count in assay [1] is 601. The inhibition in assay [1] was 5.3% (inactive); in assay [3], 10% (inactive); in assay [7], 11.1% (inactive); in assay [8], 39.2% (inactive). Further, the inhibition of aggregation in assay [2] was -17% (inactive). The nuclei count in assay [2] was 104%; in assay [3] it was 110%. The fluorescence slope in assay [4] is -0.551 (inactive). Further, in assay [5], the NADPH fluorescence slope is -4.3e-05 (inactive). Further, the slope in assay [6] is 0.00571 (inactive).
For the compound `CCC(C(=O)O)n1c(C(F)(F)F)nc2ccccc21` (centres undefined), the cell count in assay [1] is 717. Also, the inhibition was -29.6% (inactive) in assay [1], -6.3% (inactive) in assay [3], 7.44% (inactive) in assay [7] and 14.4% (inactive) in assay [8]. Besides, in assay [2], the inhibition of aggregation is 4.1% (inactive). Further, the nuclei count was 103% in assay [2] and 108% in assay [3]. In addition, the fluorescence slope in assay [4] is -0.558 (inactive). Also, the NADPH fluorescence slope in assay [5] is -2.1e-05 (inactive). Moreover, the slope in assay [6] was 0.00512 (inactive).
For `CC(C)OC(=O)CCCCCN1C(=O)CSC1=S`, the cell count in assay [1] was 448. Besides, the inhibition in assay [1] was -9.2% (inactive); in assay [3], -93.7% (inactive); in assay [7] it was 1.67% (inactive); in assay [8], -4.31% (inactive). In addition, the inhibition of aggregation in assay [2] was -5.3% (inactive). For the same compound, the nuclei count in assay [2] came to 80.5%; in assay [3] it was 114%. Moreover, in assay [4], the fluorescence slope was -0.539 (inactive). Also, in assay [5], the NADPH fluorescence slope was -1.3e-05 (inactive). The slope in assay [6] was 0.00459 (inactive).
As for `CCCCN(C)C(=O)CS(=O)(=O)Cc1nc(-c2cccc(OC)c2)oc1C`, the cell count in assay [1] turned out to be 737. For the same compound, the inhibition in assay [1] is 1.1% (inactive); in assay [3] it was -26.7% (inactive); in assay [7] it was 16.1% (inactive); in assay [8] it was 16.3% (inactive). Besides, in assay [2], the inhibition of aggregation was 13.9% (inactive). The nuclei count in assay [2] turned out to be 98.3%; in assay [3], 115%. The fluorescence slope in assay [4] was -0.518 (inactive). Moreover, the NADPH fluorescence slope in assay [5] is -3.7e-05 (inactive). In addition, the slope in assay [6] is 0.00718 (inactive).
In the case of `O=C(CN1CCN(c2ncccn2)CC1)Nc1ccccc1-n1cccc1`, the cell count in assay [1] turned out to be 327. Moreover, the inhibition in assay [1] is 13.4% (inactive); in assay [3], 25.5% (inactive); in assay [7], 14.7% (inactive); in assay [8], 8.32% (inactive). For the same compound, the inhibition of aggregation in assay [2] is 16% (inactive). In addition, the nuclei count in assay [2] was found to be 81.3%; in assay [3], 93.4%. In addition, the fluorescence slope in assay [4] is -0.621 (inactive). Further, in assay [5], the NADPH fluorescence slope is -6.7e-06 (inactive). In addition, the slope in assay [6] was 0.006 (inactive).
